Out of some 16,000 compounds screened, about 5,100 (32%) were called active. Another 25% or so got no clear call; they are omitted. Calls follow the shape of the dose curve; as a rule, active = well fitted curve in the direction sought with a large enough effect; inconclusive = small, poorly fitted or top-dose-only effect, or effect the other way; inactive = no such curve, though single readings can be large or run the other way. This is one part of the list.
What follows are compounds tested against Cytochrome P450 3A4 (Homo sapiens) (UniProt P08684) (assay: Cytochrome panel assay with activity outcomes). Conditions: recombinant CYP, pro-luciferin dealkylation, luminescence, p450-cyp3a4; series mostly up to 57.1 µM; activity, negative = inhibition: at the top concentration.
% is scaled to controls: 0 for no effect and ±100 for the full control effect.

Sequence of Cytochrome P450 3A4 (Homo sapiens) (P08684 whole entry, looked up): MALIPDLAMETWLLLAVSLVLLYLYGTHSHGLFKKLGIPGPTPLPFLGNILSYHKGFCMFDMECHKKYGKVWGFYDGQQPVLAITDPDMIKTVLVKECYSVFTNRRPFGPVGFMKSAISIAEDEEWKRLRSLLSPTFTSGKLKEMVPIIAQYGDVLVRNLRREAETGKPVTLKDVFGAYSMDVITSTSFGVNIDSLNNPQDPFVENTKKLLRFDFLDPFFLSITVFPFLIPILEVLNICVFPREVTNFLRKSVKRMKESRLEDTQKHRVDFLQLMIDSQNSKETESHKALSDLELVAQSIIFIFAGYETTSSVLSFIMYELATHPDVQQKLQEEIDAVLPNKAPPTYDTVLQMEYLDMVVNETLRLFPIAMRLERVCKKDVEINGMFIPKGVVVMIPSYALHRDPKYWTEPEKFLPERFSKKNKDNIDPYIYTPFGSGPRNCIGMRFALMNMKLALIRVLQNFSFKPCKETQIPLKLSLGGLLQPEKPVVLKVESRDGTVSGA

SMILES	AC50	activity, negative = inhibition
O=c1[nH]c2cc(Cl)ccc2c(O)c1-c1cccc(Oc2ccccc2)c1	–	-19.3% (inactive)
CC(=O)NCCNc1ncncc1-c1ccc(N(C)C)cc1	2 µM (active)	–
CNc1nc(-c2cccnc2)nc2ccccc12	6.31 µM (active)	–
Cc1ccc(S(=O)(=O)Nc2ccc(=O)n(Cc3ccc(Cl)c(Cl)c3)c2)cc1	3.16 µM (active)	–
Cc1cccn2c(/C=N/OCc3ccc(F)cc3)c(-c3ccc(Cl)cc3)nc12	–	-20.4% (inactive)
Nc1[nH]n2c(=O)cc(-c3ccccc3)nc2c1N=Nc1ccccc1	–	-10.8% [at 2.29 µM] (inactive)
Cc1ccc(S(=O)(=O)c2c(C)nn(C(C)(C)C)c2OC(=O)c2cccs2)cc1	2.24 µM (active)	–
CCCc1nc(SCC(=O)NNC(=O)C2CCCCC2)c2ccccc2n1	3.55 µM (active)	–
COc1ccc(CCNC(=O)C2CCCN(Cc3nc(-c4cccc(Cl)c4)oc3C)C2)cc1OC (centres undefined)	2 µM (active)	–
Cc1cc(C)c[n+](CC(=O)c2cc3ccccc3oc2=O)c1	–	-13.7% (inactive)
Cc1ccc(OCC(=O)Nc2ccccc2N2CCOCC2)c(C)c1	14.1 µM (active)	–
Cc1cc(C)c2[nH]c(=O)c(CN(Cc3ccco3)C(=O)c3cccs3)cc2c1	2.82 µM (active)	–
Cc1ccc(Cn2cnc3c(nnn3Cc3ccc(Cl)cc3)c2=O)cc1	3.16 µM (active)	–
COc1ccc(C2(CNC(=O)/C=C/c3ccco3)CCCC2)cc1OC	3.55 µM (active)	–
CC1CCC2(CC1)N=C(N)Nc1nc3ccccc3n12 (centres undefined)	–	-19.5% (inactive)
Oc1[nH]c2ccccc2c1N=Nc1ccc(C(F)(F)F)cn1	–	4.51% (inactive)
O=C(CSCc1c(Cl)cccc1Cl)NCc1cccnc1	3.16 µM (active)	–
COc1cccc(-c2nccc(NC3CCNCC3)n2)c1	–	-19.4% (inactive)
O=c1c(-c2cc(F)cc(F)c2)nc2cncnc2n1-c1ccccc1	–	-35.4% (inactive)
O=C1COc2ccc(OCc3ccc(F)cc3)cc21	–	3% (inactive)
S=c1c2[nH]cnc2ncn1CCSc1ncnc2nc[nH]c12	–	-9.42% [at 11.4 µM] (inactive)
CCc1ccc(-c2ccc(C(=O)C(F)(F)F)[nH]2)cc1	–	13.7% (inactive)
CCNC(=O)CC1C(=O)N(c2ccc(F)cc2)C(=O)N1CCc1ccc(OC)cc1 (centres undefined)	7.08 µM (active)	–
CN1CCN(c2cc(-c3ccc(N(C)C)cc3)ncn2)CC1	–	-24.7% (inactive)
CCOC(=O)c1ccc(-c2ccc(CO)o2)cc1	–	1.82% [at 2.29 µM] (inactive)

SMILES	AC50	activity, negative = inhibition
O=C(CN1CCN(CC(=O)Nc2ccccc2Cl)CC1)Nc1ccc2c(c1)OCCO2	14.1 µM (active)	–
O=C(NCCN1CCN(Cc2ccccc2)CC1)C1CC(=O)N(C2CCCC2)C1 (centres undefined)	–	-22.2% (inactive)
COC(=O)/C=C\CCc1coc(/C=C\CNC(=O)OC)n1	–	-19.3% [at 11.4 µM] (inactive)
COc1ccc2c(c1)CCc1sc(NC(=O)c3ccc(C)cc3)nc1-2	10 µM (active)	–
CCc1ccc(OCCCC(=O)Nc2ccc(N3CCCCC3)cc2)cc1	–	-10.4% (inactive)
Cc1ccc(C)c(NC(=O)Cn2c([N+](=O)[O-])cnc2C)c1	–	-16.5% (inactive)
CC1(C)[C@@H]2CC[C@]1(C)[C@@H](OC(=O)CSC#N)C2	–	-20.6% [at 11.4 µM] (inactive)
CC(C)NC(=O)N1CCC2(CC1)CCN(S(C)(=O)=O)CC2	–	-7.29% (inactive)
O=C(O)c1cc(C(=O)C(=O)c2cc(C(=O)O)c(O)c3ccccc23)c2ccccc2c1O	–	-22.6% [at 11.4 µM] (inactive)
O=C(COC(=O)c1ccccc1Nc1cccc(C(F)(F)F)c1)NCc1ccco1	22.4 µM (active)	–
COc1ccc(CNc2ccnc(-c3ccc(C(=O)N(C)C)cc3)n2)c(OC)c1	3.98 µM (active)	–
CCC(C)[C@H](NC(=O)NC1CCN(Cc2ccccc2)CC1)C(=O)OC (some centres undefined)	–	6.5% (inactive)
CCOC(=O)c1cc2c(ccn2C)n1CC(=O)N1CCCC(C)C1 (centres undefined)	14.1 µM (active)	–
CN1CCN(c2ncc3nc(-c4cn(C)c5ccccc45)c(=O)n(-c4ccccc4)c3n2)CC1	25.1 µM (active)	–
O=C1c2ccc3c4c(ccc(c24)C(=O)N1c1ccc2ccccc2c1)CC3	–	-10.2% (inactive)
C/C(=N/S(=O)(=O)c1ccc(Cl)c(Cl)c1)OCC(C)(C)C	–	-5.85% [at 11.4 µM] (inactive)
C=CCNc1oc(/C=C/c2ccccc2)nc1C#N	15.8 µM (active)	–
CCS(=O)(=O)N1CCC(C(=O)NCc2ccc(F)cc2Cl)CC1	–	-27.7% (inactive)
COc1cccc(Nc2ncc3nc(-c4ccccc4)c(=O)n(Cc4cccs4)c3n2)c1	–	-21.3% (inactive)
c1ccc(C(c2ccccc2)N2CCC3(CCNCC3)CC2)cc1	–	-12.2% (inactive)
COc1ccc2nc3oc(C(=O)NCc4cccs4)cc3cc2c1	–	-23.2% (inactive)
NC(N)=NC[C@@H]1CCCCCCN1	–	-2.73% [at 11.4 µM] (inactive)
NS(=O)(=O)c1cc(C(=O)O)c(Cl)c([N+](=O)[O-])c1Cl	–	-5.24% [at 11.4 µM] (inactive)
Cc1ccccc1-c1nc(NC2CC2)c2ccccc2n1	3.98 µM (active)	–
Cn1c(=S)c2[nH]c(SCCN3C(=O)c4ccccc4C3=O)nc2n(C)c1=O	–	-20.9% [at 11.4 µM] (inactive)

SMILES	AC50	activity, negative = inhibition
Fc1ccc(NC(=S)NCCc2ccccc2)c(F)c1F	–	7.09% (inactive)
Cn1c(Oc2ccccc2)c(C=O)c2ccccc21	–	9.35% (inactive)
O=c1c(-c2nnc(SCc3ccc(Cl)c(Cl)c3)o2)cccn1Cc1ccccc1	20 µM (active)	–
O=C1CC[C@](CCc2nc3ccccc3[nH]2)(c2ccccc2)C(=O)N1	–	-26.9% [at 11.4 µM] (inactive)
COCC(=O)N1CCC2(CC1)CN(C(=O)Nc1ccccc1)C2	–	-5.28% (inactive)
CCSc1nc2nc(C)cc(C)n2n1	–	-7.32% (inactive)
CCOC(=O)N/N=C1/C[C@@H](O)[C@@H](O)[C@@H]2[C@@H]3C(=O)N(C4CCCCC4)C(=O)[C@H]3CC[C@H]12	–	-24.5% [at 11.4 µM] (inactive)
O=C(Nc1ccnc(-c2cccnc2)n1)c1ccccc1Cl	–	3.82% [at 2.29 µM] (inactive)
CCOC(=O)c1oc2ccccc2c1NC(=O)c1ccc(S(=O)(=O)N(C)C)cc1	14.1 µM (active)	–
COc1ccc(-c2nc(-c3ccccc3)c(-c3cc([N+](=O)[O-])ccc3C)[nH]2)cc1O	5.01 µM (active)	–
Cc1ccccc1-c1nc(N2CCOCC2)c2ccccc2n1	15.8 µM (active)	–
CC(C)(C)NC(=O)Cn1nnc(-c2ccccc2NC(=O)c2cnccn2)n1	3.98 µM (active)	–
NS(=O)(=O)c1ccc(N=C2C(=O)Nc3ccccc32)cc1	–	-12.5% [at 11.4 µM] (inactive)
CN(C)[C@H]1C(=O)C(C(=O)NCN2CCCC2)=C(O)[C@]2(O)C(=O)C3=C(O)c4c(O)cccc4[C@](C)(O)[C@H]3C[C@H]12	–	-6.5% [at 11.4 µM] (inactive)
CN(C)c1cc(=O)n2c(n1)SCCC2	–	-1.72% [at 2.29 µM] (inactive)
O=C(O)c1ccc(NCc2nc3cc4ccccc4cc3[nH]2)cc1	–	-11.9% [at 11.4 µM] (inactive)
Cc1sc2nc(SCC(=O)C(C)(C)C)n(Cc3ccco3)c(=O)c2c1C	11.2 µM (active)	–
N#CCCn1c(=O)c(CCc2ccccc2)nc2cnc(Oc3cccc(Cl)c3)nc21	0.794 µM (active)	–
CCCCCOC(=O)c1c(N)n(CCOC)c2nc3ccccc3nc12	8.91 µM (active)	–
COc1ccc(O[C@H]2C=C[C@@H](c3ccccc3)O[C@@H]2CO/N=C\[C@@H](C)[C@H](OCc2ccccc2)C(C)C)cc1	3.98 µM (active)	–
COc1ccccc1CNc1ccnc(-c2cccc(C#N)c2)n1	3.98 µM (active)	–
CC(C)(N=NC(C)(C)C1=NCCN1)C1=NCCN1	–	-8.65% [at 11.4 µM] (inactive)
O=c1c2ccccc2nc2n1CCC2	–	-1.04% (inactive)
CN(C)CC(CN(C)C)c1ccccn1	–	-2.93% [at 11.4 µM] (inactive)
CCOc1cc(CNCCO)c(Cl)cc1OCC(=O)NCCc1ccccc1	0.794 µM (active)	–

SMILES	AC50	activity, negative = inhibition
CCOc1c2ccc(C(=O)NCCCCc3ccccc3)cc2nn1CC	–	18.3% [at 2.29 µM] (inactive)
N#CCSc1nc2ccc(N3CCCCC3)cc2c(=O)n1Cc1ccccc1	7.08 µM (active)	–
O=C(CN1C(=O)c2ccccc2S1(=O)=O)Nc1ccccc1	–	12.5% (inactive)
CC(C)c1ccc(/C(C(=O)O)=C(\O)C(=O)O)cc1	–	-12.9% [at 11.4 µM] (inactive)
C=CCn1c(SCc2ccc(C(=O)Nc3ccccc3)cc2)nnc1-c1ccccc1	4.47 µM (active)	–
Cc1c(NC(=O)C(Sc2ccccc2)c2ccccc2)cccc1[N+](=O)[O-] (centres undefined)	–	-28.3% [at 2.29 µM] (inactive)
N#Cc1cccc(-c2nccc(NCc3cccnc3)n2)c1	0.794 µM (active)	–
C/C(=N/NS(=O)(=O)c1ccc(C)cc1)c1cccc(NC(=O)c2cccc(Cl)c2)c1	1.41 µM (active)	–
NCCC(=O)NCCc1cnc[nH]1	–	-7.06% [at 25.6 µM] (inactive)
COc1ccc(C(=O)Nn2cnc3ccccc3c2=O)c(OC)c1	25.1 µM (active)	–
O=C(N/N=C\c1cn(-c2ccccc2)nc1-c1ccccc1)c1ccc(Br)o1	3.98 µM (active)	–
COC(=O)Cn1cnc(=O)c(C#N)c1/C=C/N(C)C	–	-1.13% (inactive)
Oc1ccc2ccccc2c1CN(Cc1c(O)ccc2ccccc12)C1CCCCC1	–	-12% [at 11.4 µM] (inactive)
COc1ccc(/C(C)=N/NC(=O)c2ccc(N(C)C)cc2)cc1	–	-29.1% (inactive)
CN(Cc1ccco1)c1ncncc1-c1ccc2c(c1)OCO2	1.26 µM (active)	–
Cc1cc(NC(=O)C2CCCC2)n(-c2nc3ccccc3[nH]2)n1	11.2 µM (active)	–
O=C(COc1ccccc1Cl)NC(=S)Nc1cccc(NC(=O)c2ccccc2Cl)c1	–	7.56% [at 2.29 µM] (inactive)
Cc1cc(-c2ccc(Cl)cc2)oc(=O)c1NC(=O)c1ccccc1	–	2.65% (inactive)
O=C(CCN1C(=O)S/C(=C\c2ccccc2)C1=O)Nc1ccc(S(=O)(=O)Nc2nccs2)cc1	5.01 µM (active)	–
COCCn1c(=O)c(C)nc2cnc(N3CCN(C)CC3)nc21	–	2.49% (inactive)
CC(C)NC[C@@H](O)COc1ccccc1-n1cccc1	–	-14.7% (inactive)
CC(=O)NCCNc1nc(-c2ccc(C(=O)N(C)C)cc2)nc2ccccc12	–	3.16% (inactive)
C[n+]1cccc(CNC(=O)/C=N/O)c1	–	-4.34% (inactive)
COc1ccc(-n2nnnc2-c2cn(C)nc2C(F)(F)F)cc1	–	27.5% (inactive)

Reference: PubChem BioAssay AID1851 (National Center for Advancing Translational Sciences (NCATS), 2009)
